Legend:
Test in all cases: DAPPL (digital affinity profiling via proximity ligation, sequencing); 10 mM Tris-HCl pH 7.5, 50 mM NaCl, 1 mM DTT, 4% glycerol, room temperature, 30 min; GST-TFs on glutathione beads, 16-mer random dsDNA library, 0.1% formaldehyde crosslink after washing; high values mean tight binding
Conditions in all cases: protein: recombinant; tags: N-terminal GST; dsDNA, one strand shown
[1] = target: T1, FLI1 (Homo sapiens, UniProt Q01543 1-452)
T1 sequence: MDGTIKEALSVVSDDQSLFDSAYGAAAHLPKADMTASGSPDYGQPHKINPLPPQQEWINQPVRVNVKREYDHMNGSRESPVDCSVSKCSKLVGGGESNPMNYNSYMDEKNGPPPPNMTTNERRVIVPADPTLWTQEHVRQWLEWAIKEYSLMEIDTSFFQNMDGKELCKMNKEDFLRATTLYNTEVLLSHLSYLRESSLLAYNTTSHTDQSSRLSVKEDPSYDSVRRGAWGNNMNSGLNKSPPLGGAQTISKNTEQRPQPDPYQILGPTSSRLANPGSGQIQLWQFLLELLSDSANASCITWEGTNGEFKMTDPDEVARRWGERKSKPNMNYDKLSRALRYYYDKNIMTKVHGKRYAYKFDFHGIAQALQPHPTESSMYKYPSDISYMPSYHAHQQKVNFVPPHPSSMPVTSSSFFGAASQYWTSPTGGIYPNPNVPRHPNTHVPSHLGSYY
How it was run: (§1)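 After expression in yeast as GST fusions, human transcription factors were bound to glutathione beads, DNA-barcoded and mixed with a tag-only sample. The pools were incubated with 200 nmole of a 16-mer random double-stranded DNA library in Tris/NaCl/DTT/glycerol buffer (30 min, room temperature), washed and crosslinked with 0.1% formaldehyde. Proximity ligation with BsaI/T4 ligase ran for 1 h at 37 °C, before PCR amplification and sequencing on an Illumina NextSeq500. Binding signal is a hexamer's read frequency for a factor divided by its frequency for the tag-only sample.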

[2] = target: T2, ELK1 (Homo sapiens, UniProt P19419 1-428)
T2 sequence: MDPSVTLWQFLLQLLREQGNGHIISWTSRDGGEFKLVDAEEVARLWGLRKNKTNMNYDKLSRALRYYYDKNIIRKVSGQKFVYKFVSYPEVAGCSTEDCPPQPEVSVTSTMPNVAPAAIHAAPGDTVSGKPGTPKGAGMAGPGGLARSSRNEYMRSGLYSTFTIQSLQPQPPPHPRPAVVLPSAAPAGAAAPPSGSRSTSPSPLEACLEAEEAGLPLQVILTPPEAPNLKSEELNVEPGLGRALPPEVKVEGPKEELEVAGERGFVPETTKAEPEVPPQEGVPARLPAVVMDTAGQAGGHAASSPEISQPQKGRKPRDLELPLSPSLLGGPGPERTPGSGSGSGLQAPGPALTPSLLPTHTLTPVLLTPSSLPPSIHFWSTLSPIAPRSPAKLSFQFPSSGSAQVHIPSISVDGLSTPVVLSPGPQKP
How it was run: as §1

[3] = target: T3, GABPA (Homo sapiens, UniProt Q06546 1-454)
T3 sequence: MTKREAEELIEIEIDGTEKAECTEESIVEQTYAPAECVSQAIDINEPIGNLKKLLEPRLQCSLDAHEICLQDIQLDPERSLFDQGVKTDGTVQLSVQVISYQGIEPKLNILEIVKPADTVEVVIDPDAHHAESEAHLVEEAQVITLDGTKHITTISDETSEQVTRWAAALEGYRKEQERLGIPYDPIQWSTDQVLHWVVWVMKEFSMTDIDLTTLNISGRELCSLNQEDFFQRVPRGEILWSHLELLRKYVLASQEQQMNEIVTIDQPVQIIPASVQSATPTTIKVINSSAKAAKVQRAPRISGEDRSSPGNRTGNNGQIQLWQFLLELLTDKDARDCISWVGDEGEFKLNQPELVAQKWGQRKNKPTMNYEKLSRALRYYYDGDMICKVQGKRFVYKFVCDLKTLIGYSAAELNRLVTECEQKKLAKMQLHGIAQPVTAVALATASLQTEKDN
How it was run: as §1

[4] = target: T4, ERG (Homo sapiens, UniProt P11308 1-479)
T4 sequence: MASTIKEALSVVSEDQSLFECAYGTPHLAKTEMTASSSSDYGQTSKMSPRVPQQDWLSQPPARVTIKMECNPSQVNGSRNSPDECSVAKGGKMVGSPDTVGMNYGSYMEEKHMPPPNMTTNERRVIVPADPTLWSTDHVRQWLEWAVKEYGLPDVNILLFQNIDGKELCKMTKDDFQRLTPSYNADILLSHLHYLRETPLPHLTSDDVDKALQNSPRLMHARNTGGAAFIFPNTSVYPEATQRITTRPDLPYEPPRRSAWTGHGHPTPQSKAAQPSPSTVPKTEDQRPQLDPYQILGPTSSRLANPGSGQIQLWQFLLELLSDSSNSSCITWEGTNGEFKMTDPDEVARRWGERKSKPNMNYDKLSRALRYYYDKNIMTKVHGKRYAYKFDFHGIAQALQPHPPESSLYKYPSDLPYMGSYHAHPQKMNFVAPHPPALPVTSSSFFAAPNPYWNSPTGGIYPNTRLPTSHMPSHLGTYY
How it was run: as §1

[5] = target: ELF1 (Homo sapiens, UniProt P32519 1-619)
Chain of ELF1 (P32519 whole entry): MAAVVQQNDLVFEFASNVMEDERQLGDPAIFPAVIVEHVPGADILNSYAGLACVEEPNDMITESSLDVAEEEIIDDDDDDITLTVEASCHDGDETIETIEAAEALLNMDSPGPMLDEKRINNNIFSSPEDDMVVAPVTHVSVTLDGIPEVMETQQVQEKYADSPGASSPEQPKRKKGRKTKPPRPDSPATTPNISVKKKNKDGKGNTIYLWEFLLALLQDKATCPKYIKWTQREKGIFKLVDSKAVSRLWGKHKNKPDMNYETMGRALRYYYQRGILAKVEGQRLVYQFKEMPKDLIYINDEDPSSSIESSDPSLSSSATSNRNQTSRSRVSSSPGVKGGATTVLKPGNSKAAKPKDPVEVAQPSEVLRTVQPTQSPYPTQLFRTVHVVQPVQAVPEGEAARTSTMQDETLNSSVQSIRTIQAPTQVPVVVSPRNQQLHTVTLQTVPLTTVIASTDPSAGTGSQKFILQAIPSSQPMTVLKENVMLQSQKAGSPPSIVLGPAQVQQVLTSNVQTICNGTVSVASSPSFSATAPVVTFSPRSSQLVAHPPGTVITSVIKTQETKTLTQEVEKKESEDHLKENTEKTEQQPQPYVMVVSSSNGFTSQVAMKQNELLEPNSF
How it was run: as §1

[6] = target: T5, EHF (Homo sapiens, UniProt Q9NZC4 1-300)
T5 sequence: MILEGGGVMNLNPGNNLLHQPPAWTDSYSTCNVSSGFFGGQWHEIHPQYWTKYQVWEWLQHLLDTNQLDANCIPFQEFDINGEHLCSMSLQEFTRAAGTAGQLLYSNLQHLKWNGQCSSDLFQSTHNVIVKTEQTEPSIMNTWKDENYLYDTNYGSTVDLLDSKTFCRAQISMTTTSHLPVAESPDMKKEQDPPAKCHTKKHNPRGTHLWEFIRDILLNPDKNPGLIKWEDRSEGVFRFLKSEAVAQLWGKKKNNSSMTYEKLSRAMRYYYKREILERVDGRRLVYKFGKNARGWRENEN
How it was run: as §1

[7] = target: SPI1 (Homo sapiens, UniProt P17947 1-270)
How it was run: as §1

[8] = target: SPIB (Homo sapiens, UniProt Q01892 1-262)
Chain of SPIB (Q01892 whole entry): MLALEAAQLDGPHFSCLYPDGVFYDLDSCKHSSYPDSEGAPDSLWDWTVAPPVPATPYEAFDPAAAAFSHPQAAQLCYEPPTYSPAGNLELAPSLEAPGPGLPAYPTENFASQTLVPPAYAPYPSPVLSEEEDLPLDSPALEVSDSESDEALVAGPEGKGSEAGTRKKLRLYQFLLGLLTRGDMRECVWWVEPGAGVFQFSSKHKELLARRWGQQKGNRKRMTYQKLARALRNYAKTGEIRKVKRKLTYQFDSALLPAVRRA
How it was run: as §1

[9] = target: T6, ELK3 (Homo sapiens, UniProt P41970 1-407)
T6 sequence: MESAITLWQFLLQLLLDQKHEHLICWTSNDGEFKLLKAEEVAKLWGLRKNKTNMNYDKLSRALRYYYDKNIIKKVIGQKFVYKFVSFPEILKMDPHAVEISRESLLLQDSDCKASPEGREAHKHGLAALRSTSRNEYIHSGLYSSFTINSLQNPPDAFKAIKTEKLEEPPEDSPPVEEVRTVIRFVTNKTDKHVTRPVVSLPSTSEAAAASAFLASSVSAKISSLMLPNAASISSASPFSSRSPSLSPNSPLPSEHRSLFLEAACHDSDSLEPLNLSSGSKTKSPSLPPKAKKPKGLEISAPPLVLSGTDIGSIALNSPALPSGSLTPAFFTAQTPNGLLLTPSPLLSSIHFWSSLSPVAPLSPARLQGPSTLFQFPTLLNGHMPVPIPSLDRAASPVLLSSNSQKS
How it was run: as §1

TTAAGG was tested, and the binding signal [1] was 1.14 fold enrichment (6-mer frequency, TF over GST control), the binding signal [2] was 1.14 fold enrichment (6-mer frequency, TF over GST control) and the binding signal [3] was 1.2 fold enrichment (6-mer frequency, TF over GST control). For the same sequence, the binding signal [4] was 1.18 fold enrichment (6-mer frequency, TF over GST control), the binding signal [5] was 1.13 fold enrichment (6-mer frequency, TF over GST control) and the binding signal [6] was 1.13 fold enrichment (6-mer frequency, TF over GST control). For the same sequence, the binding signal [7] was 1.26 fold enrichment (6-mer frequency, TF over GST control), the binding signal [8] was 1.15 fold enrichment (6-mer frequency, TF over GST control) and the binding signal [9] was 1.06 fold enrichment (6-mer frequency, TF over GST control).
For AATAGT, the binding signal [1] was 1.21 fold enrichment (6-mer frequency, TF over GST control), the binding signal [2] was 1.2 fold enrichment (6-mer frequency, TF over GST control) and the binding signal [3] was 1.2 fold enrichment (6-mer frequency, TF over GST control). The binding signal [4] was 1.31 fold enrichment (6-mer frequency, TF over GST control), the binding signal [5] was 1.19 fold enrichment (6-mer frequency, TF over GST control) and the binding signal [6] was 1.23 fold enrichment (6-mer frequency, TF over GST control). The binding signal [7] was 1.17 fold enrichment (6-mer frequency, TF over GST control), the binding signal [8] was 1.22 fold enrichment (6-mer frequency, TF over GST control) and the binding signal [9] was 1.11 fold enrichment (6-mer frequency, TF over GST control).
In the case of CCAACT, the binding signal [1] is reported as 1.26 fold enrichment (6-mer frequency, TF over GST control), the binding signal [2] is reported as 1.19 fold enrichment (6-mer frequency, TF over GST control) and the binding signal [3] is reported as 1.23 fold enrichment (6-mer frequency, TF over GST control). The binding signal [4] was 1.26 fold enrichment (6-mer frequency, TF over GST control), the binding signal [5] was 1.25 fold enrichment (6-mer frequency, TF over GST control) and the binding signal [6] was 1.24 fold enrichment (6-mer frequency, TF over GST control). The binding signal [7] was 1.14 fold enrichment (6-mer frequency, TF over GST control), the binding signal [8] was 1.25 fold enrichment (6-mer frequency, TF over GST control) and the binding signal [9] was 1.19 fold enrichment (6-mer frequency, TF over GST control).
TTACGG was tested, and the binding signal [1] was 1.3 fold enrichment (6-mer frequency, TF over GST control), the binding signal [2] was 1.23 fold enrichment (6-mer frequency, TF over GST control) and the binding signal [3] was 1.22 fold enrichment (6-mer frequency, TF over GST control). The binding signal [4] was 1.31 fold enrichment (6-mer frequency, TF over GST control), the binding signal [5] was 1.26 fold enrichment (6-mer frequency, TF over GST control) and the binding signal [6] was 1.31 fold enrichment (6-mer frequency, TF over GST control). For the same sequence, the binding signal [7] was 1.37 fold enrichment (6-mer frequency, TF over GST control), the binding signal [8] was 1.38 fold enrichment (6-mer frequency, TF over GST control) and the binding signal [9] was 1.48 fold enrichment (6-mer frequency, TF over GST control).
ATATGC was tested, and the binding signal [1] was 1.09 fold enrichment (6-mer frequency, TF over GST control), the binding signal [2] was 1.15 fold enrichment (6-mer frequency, TF over GST control) and the binding signal [3] was 1.15 fold enrichment (6-mer frequency, TF over GST control). The binding signal [4] was 1.13 fold enrichment (6-mer frequency, TF over GST control), the binding signal [5] was 1.1 fold enrichment (6-mer frequency, TF over GST control) and the binding signal [6] was 1.08 fold enrichment (6-mer frequency, TF over GST control). The binding signal [7] was 1.16 fold enrichment (6-mer frequency, TF over GST control), the binding signal [8] was 1.07 fold enrichment (6-mer frequency, TF over GST control) and the binding signal [9] was 1.05 fold enrichment (6-mer frequency, TF over GST control).
For CCTCAG, the binding signal [1] was 1.17 fold enrichment (6-mer frequency, TF over GST control), the binding signal [2] was 1.23 fold enrichment (6-mer frequency, TF over GST control) and the binding signal [3] was 1.35 fold enrichment (6-mer frequency, TF over GST control). For the same sequence, the binding signal [4] was 1.21 fold enrichment (6-mer frequency, TF over GST control), the binding signal [5] was 1.27 fold enrichment (6-mer frequency, TF over GST control) and the binding signal [6] was 1.17 fold enrichment (6-mer frequency, TF over GST control). For the same sequence, the binding signal [7] was 1.17 fold enrichment (6-mer frequency, TF over GST control), the binding signal [8] was 1.35 fold enrichment (6-mer frequency, TF over GST control) and the binding signal [9] was 1.24 fold enrichment (6-mer frequency, TF over GST control).
For TGAATT, the binding signal [1] was 1.15 fold enrichment (6-mer frequency, TF over GST control), the binding signal [2] was 1.09 fold enrichment (6-mer frequency, TF over GST control) and the binding signal [3] was 1.19 fold enrichment (6-mer frequency, TF over GST control). For the same sequence, the binding signal [4] was 1.17 fold enrichment (6-mer frequency, TF over GST control), the binding signal [5] was 1.1 fold enrichment (6-mer frequency, TF over GST control) and the binding signal [6] was 1.17 fold enrichment (6-mer frequency, TF over GST control). The binding signal [7] was 1.22 fold enrichment (6-mer frequency, TF over GST control), the binding signal [8] was 1.19 fold enrichment (6-mer frequency, TF over GST control) and the binding signal [9] was 1.06 fold enrichment (6-mer frequency, TF over GST control).
In the case of TCTGCG, the binding signal [1] is reported as 1.12 fold enrichment (6-mer frequency, TF over GST control), the binding signal [2] is reported as 1.28 fold enrichment (6-mer frequency, TF over GST control) and the binding signal [3] is reported as 1.27 fold enrichment (6-mer frequency, TF over GST control). For the same sequence, the binding signal [4] was 1.18 fold enrichment (6-mer frequency, TF over GST control), the binding signal [5] was 1.2 fold enrichment (6-mer frequency, TF over GST control) and the binding signal [6] was 1.23 fold enrichment (6-mer frequency, TF over GST control). For the same sequence, the binding signal [7] was 1.28 fold enrichment (6-mer frequency, TF over GST control), the binding signal [8] was 1.23 fold enrichment (6-mer frequency, TF over GST control) and the binding signal [9] was 1.11 fold enrichment (6-mer frequency, TF over GST control).
